Source: ChEMBL document CHEMBL3433997, “St. Jude Leishmania screening dataset” (2016)
Several values for one entry are separate records, joined by “and”; a condition that tells them apart may be missing. Equal entries are not always repeated.

These compounds were tested against Glucose transporter (Leishmania mexicana) (UniProt O61059) (assay: ST_JUDE_LEISH: Cytotoxicity at 2uM final concentration against transgenic Leishmania Mexicana promastigotes LmGT2 that are glucose transport deficient and complemented with the L. Mexicana glucose transporter 2. Activity is measured by DNA content using SYBR green in vitro).
Assay type: functional

Point of comparison: `O=C(/C=C/c1cc(C(F)(F)F)ccc1F)NC1CCC(CN2CCC(c3c[nH]c4ccccc34)CC2)CC1` (centres undefined), inhibition 6.74%. Against it:
- CC(=O)C1(c2ccccc2)CCN(CCC2(c3ccc(Cl)c(Cl)c3)CN(C(=O)Nc3cccc(C(F)(F)F)c3)CCO2)CC1 (centres undefined) — lower, 3.14%
- CS(=O)(=O)Nc1ccc2[nH]cc(C3CC4CCC(C3)N4CC3CCC(NC(=O)/C=C/c4ccc(Cl)c(Cl)c4)CC3)c2c1 (centres undefined) — lower, 5.09%
- COC(=O)c1ccc(CC(C)NCC(O)c2cccc(SC(F)(F)F)c2)cc1 (centres undefined) — lower, 4.01%
- CC[C@H]1CN2CCc3cc(OC)c(OC)cc3[C@@H]2C[C@@H]1C[C@H]1NCCc2cc(OC)c(OC)cc21 — higher, 90.3%
- CC[C@H]1CN2CC[C@H]1C[C@H]2[C@H](O)c1cc(-c2ccc3ccccc3c2)nc2ccc(OC)cc12 — lower, 3.26%
- CC(Cc1ccc(C(C)(C)C)cc1)NCC(O)c1ccccc1 (centres undefined) — lower, 0.43%
- O=C(/C=C/c1cc(F)c(F)cc1F)N1CCC(CN2CCC(c3c[nH]c4ccccc34)CC2)CC1 — lower, 0.46%
- CC[C@H]1CN2CC[C@@H]1C[C@H]2[C@H](O)c1cc(-c2cccnc2)nc2ccc(OC)cc12 — lower, 4.02%
- CC(Cc1ccc(SCCSc2ccccc2)cc1)NCC(O)c1cccc(Cl)c1 (centres undefined) — lower, 1.16%
- C#CCOc1ccc(CC(C)NCC(O)c2cccc(C(F)(F)F)c2)cc1 (centres undefined) — lower, 0.98%
- O=C(Nc1cc(C(F)(F)F)cc(C(F)(F)F)c1)N1CCC(CN2CCC(c3c[nH]c4ccccc34)CC2)CC1 — lower, 1.9%
- CCCCCc1cc(O)c2c(c1)OC(C)(C)CC2C1=CCN(Cc2ccccc2)CC1 (centres undefined) — lower, 2.74%
- C[C@H](Cc1ccc(OCCCCCCOc2ccccc2)cc1)NC[C@H](O)c1cccc(Cl)c1 — lower, -0.25%
- CCC1(C)N=C(N)N=C(N)N1c1ccc(Cl)cc1 (centres undefined) — lower, 2.79%
- COC(=O)CN(C(=O)/C=C/c1ccc(Cl)c(Cl)c1)C1CCC(CN2CCC(c3c[nH]c4ccccc34)CC2)CC1 (centres undefined) — lower, 2.24%
- CC(Cc1ccc(OCc2ccccc2)cc1)NCC(O)c1cccc(Cl)c1 (centres undefined) — lower, 4.23%
- COc1ccc(OC)c(C(O)C(C)NCc2cc(Cl)ccc2O)c1 (centres undefined) — lower, 1.94%
- CN1CC=C(c2c[nH]c3ccc(Oc4ccccc4)cc23)CC1 — lower, 3.03%
- O=C1c2ccccc2CCC1CCN1CC=C(c2c[nH]c3ccccc23)CC1 (centres undefined) — lower, 3.16%
- COc1ccc2[nH]cc(C3=CCN(Cc4ccccc4)CC3)c2c1 — lower, 2.21%
- Cc1[nH]c2ccccc2c1C1=CCN(CCCCC2(C)C(=O)Nc3cccc(F)c32)CC1 (centres undefined) — lower, 0.65%
- Cc1ccc2c(C3=CCN(CCCCC4(C)C(=O)Nc5c(F)cccc54)CC3)c(C)[nH]c2c1 (centres undefined) — lower, 1.63%
- CCCN(CC(=O)NCCc1ccccc1)c1ccc(C#N)c2ccccc12 — lower, 1.66%
- CC[C@H]1CN2CC[C@@H]1C[C@H]2[C@H](O)c1cc(N2CCOCC2)nc2ccc(OC)cc12 — lower, -2.42%
- COC(=O)/C=C/c1ccc(CC(C)NCC(O)c2cccc(Br)c2)cc1 (centres undefined) — lower, 0.91%
- O=C(NC1CCC(CN2CCC(c3c[nH]c4ccccc34)CC2)CC1)c1cn(Cc2ccccc2)c2ccccc12 (centres undefined) — lower, -1.09%
- CCCCCC(C)C(C)c1cc(O)c2c(c1)OC(C)(C)c1cnccc1-2 (centres undefined) — lower, -1.32%
- COc1ccc(F)cc1-c1csc(N(c2ccc(F)cc2)C2CCNCC2)n1 — lower, 0.05%
- CC(=O)N(Cc1cccc(-c2cccc(CNCCc3ccccc3)c2)c1)C1CCN(Cc2ccccc2)CC1 — lower, 4.41%
- COC(=O)c1ccc(CC(C)NCC(O)c2cccc(OC(F)(F)F)c2)cc1 (centres undefined) — lower, 1.7%
- CC[C@@]1(O)C(=O)OCc2c1cc1n(c2=O)Cc2c-1nc1cc3c(cc1c2CN1CCOCC1)OCO3 — higher, 71.6%
- Cc1ccc(CC(C)NCC(O)c2cccc(C#N)c2)cc1 (centres undefined) — higher, 9.79%
- Cn1nc(C(F)(F)F)cc1-c1ccc(C(=O)NC2CCC(CN3CCC(c4c[nH]c5ccccc45)CC3)CC2)s1 (centres undefined) — lower, 2.24%
- N#Cc1ccc(N(CC(=O)NCCc2ccc(F)cc2)CC2CC2)c2ccccc12 — lower, 1.47%

For `Cc1ccc(/C=C/C(=O)NC2CCC(CN3CCC(c4c[nH]c5ccccc45)CC3)CC2)cc1C` (centres undefined), the inhibition was -0.3% and -2.39%.
With `O=C(/C=C/c1ccc(C(F)(F)F)cc1)NC1CCC(CN2CCC(c3c[nH]c4ccccc34)CC2)CC1` (centres undefined) the inhibition was 0.63% and -2.05%.
For `COc1ccc(C[C@@H](C)NC[C@H](O)c2cccc(Cl)c2)cc1F`, the inhibition was 0.88% and 0.58%.
For `O=C(/C=C/c1cccc(F)c1)NC1CCC(CN2CCC(c3c[nH]c4ccccc34)CC2)CC1` (centres undefined), the inhibition was -1.71% and 2.77%.
